# Measurements taken from PubChem BioAssay AID1159580 (chemical genetic matrix, 2015).
# The whole screen tested about 5,500 compounds, of which about 2,000 (36%) were called active. Not shown: some 18% with an inconclusive outcome. Some of the results follow. A number with no mark means an inactive call. Rule as the data show it: active = normalized growth mostly below about 0.91 (no sharp cut-off); inconclusive = no clear call, values can overlap the other calls; inactive = mostly above about 0.92.
# Assay: chemical genetic growth profiling, strain panel (AID 1159580);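 also: tested at 20 µM; growth read once vehicle control cultures reached saturation at 30 °C; 1 = growth at the plate median or of vehicle wells; lower values mean less growth of the strain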
# Details: growth OD
# [1] = S. cerevisiae deletion strains, locus YCL061C, strain MRC1, active compounds read low
structure (smiles),measurement,setting,value
Cc1c(Cl)cccc1SCC(=O)O,normalized growth,"S. cerevisiae deletion strains, locus YAL013W, strain DEP1, active compounds read low",0.944
same,normalized growth,"S. cerevisiae deletion strains, locus YBR229C, strain ROT2, active compounds read low",0.958
same,normalized growth,[1],0.989
same,normalized growth,"S. cerevisiae deletion strains, locus YDL101C, strain DUN1, active compounds read low",0.973
same,normalized growth,"S. cerevisiae deletion strains, locus YDL134C, strain PPH21, active compounds read low",1.01
same,normalized growth,"S. cerevisiae deletion strains, locus YDR150W, strain NUM1, active compounds read low",0.926
same,normalized growth,"S. cerevisiae deletion strains, locus YEL061C, strain CIN8, active compounds read low",0.977
same,normalized growth,"S. cerevisiae deletion strains, locus YGR078C, strain PAC10, active compounds read low",0.964
same,normalized growth,"S. cerevisiae deletion strains, locus YHR030C, strain SLT2, active compounds read low",1.06
same,normalized growth,"S. cerevisiae deletion strains, locus YHR087W, strain rtc3, active compounds read low",0.984
same,normalized growth,"S. cerevisiae deletion strains, locus YJR043C, strain POL32, active compounds read low",0.973
same,normalized growth,"S. cerevisiae deletion strains, locus YJR075W, strain HOC1, active compounds read low",0.937
same,normalized growth,"S. cerevisiae deletion strains, locus YKL190W, strain CNB1, active compounds read low",1.01
same,normalized growth,"S. cerevisiae deletion strains, locus YLR039C, strain RIC1, active compounds read low",1
same,normalized growth,"S. cerevisiae deletion strains, locus YLR058C, strain SHM2 (second series), active compounds read low",0.967
same,normalized growth,"S. cerevisiae deletion strains, locus YLR085C, strain ARP6, active compounds read low",1.03
same,normalized growth,"S. cerevisiae deletion strains, locus YLR262C, strain YPT6, active compounds read low",0.995
same,normalized growth,"S. cerevisiae deletion strains, locus YML094W, strain GIM5, active compounds read low",0.997
same,normalized growth,"S. cerevisiae deletion strains, locus YMR219W, strain ESC1, active compounds read low",0.945 (active)
same,normalized growth,"S. cerevisiae deletion strains, locus YMR263W, strain SAP30, active compounds read low",0.941
same,normalized growth,"S. cerevisiae deletion strains, locus YNL153C, strain GIM3, active compounds read low",0.942
same,normalized growth,"S. cerevisiae deletion strains, locus YNL298W, strain CLA4 (second series), active compounds read low",1.02
same,normalized growth,"S. cerevisiae deletion strains, locus YNL322C, strain KRE1, active compounds read low",0.944
same,normalized growth,"S. cerevisiae deletion strains, locus YNR030W, strain Alg12, active compounds read low",1
same,normalized growth,"S. cerevisiae deletion strains, locus YPL055C, strain LGE1, active compounds read low",0.837
same,normalized growth,"S. cerevisiae deletion strains, locus YPL241C, strain CIN2, active compounds read low",1
same,normalized growth,"S. cerevisiae deletion strains, locus YPR135W, strain CTF4, active compounds read low",1.06
same,normalized growth,"S. cerevisiae strains, strain wild type, active compounds read low",1.01
Cc1cccc(Nc2cc(Cl)nc(SCC(=O)O)n2)c1C,normalized growth,"S. cerevisiae deletion strains, locus YAL021C, strain ccr4, active compounds read low",0.932
same,normalized growth,"S. cerevisiae deletion strains, locus YAL026C, strain drs2, active compounds read low",1.01
same,normalized growth,"S. cerevisiae deletion strains, locus YAL030W, strain snc1, active compounds read low",1
same,normalized growth,"S. cerevisiae deletion strains, locus YBL061C, strain skt5, active compounds read low",0.999
same,normalized growth,"S. cerevisiae deletion strains, locus YBR009C, strain hhf1, active compounds read low",1.06
same,normalized growth,"S. cerevisiae deletion strains, locus YBR023C, strain chs3, active compounds read low",1
same,normalized growth,"S. cerevisiae deletion strains, locus YBR171W, strain sec66, active compounds read low",0.988
same,normalized growth,"S. cerevisiae deletion strains, locus YBR231C, strain swc5, active compounds read low",1.01
same,normalized growth,"S. cerevisiae deletion strains, locus YBR279W, strain paf1, active compounds read low",1.01
same,normalized growth,"S. cerevisiae deletion strains, locus YCL011C, strain gbp2, active compounds read low",0.987
same,normalized growth,"S. cerevisiae deletion strains, locus YCL016C, strain dcc1, active compounds read low",1.01
same,normalized growth,[1],0.984
same,normalized growth,"S. cerevisiae deletion strains, locus YCL069W, strain vba3, active compounds read low",0.99
same,normalized growth,"S. cerevisiae deletion strains, locus YCR088W, strain abp1, active compounds read low",0.988
same,normalized growth,"S. cerevisiae deletion strains, locus YDL005C, strain med2, active compounds read low",0.99
same,normalized growth,"S. cerevisiae deletion strains, locus YDL040C, strain nat1, active compounds read low",0.996
same,normalized growth,"S. cerevisiae deletion strains, locus YDR001C, strain nth1, active compounds read low",0.984
same,normalized growth,"S. cerevisiae deletion strains, locus YDR069C, strain doa4, active compounds read low",0.998
same,normalized growth,"S. cerevisiae deletion strains, locus YDR137W, strain rgp1, active compounds read low",0.934
same,normalized growth,"S. cerevisiae deletion strains, locus YDR159W, strain sac3, active compounds read low",1.03
same,normalized growth,"S. cerevisiae deletion strains, locus YDR195W, strain ref2",0.987
same,normalized growth,"S. cerevisiae deletion strains, locus YDR297W, strain sur2, active compounds read low",0.991
same,normalized growth,"S. cerevisiae deletion strains, locus YDR334W, strain swr1, active compounds read low",0.969
same,normalized growth,"S. cerevisiae deletion strains, locus YDR335W, strain msn5, active compounds read low",0.996
same,normalized growth,"S. cerevisiae deletion strains, locus YDR392W, strain spt3, active compounds read low",0.965
same,normalized growth,"S. cerevisiae deletion strains, locus YEL003W, strain gim4, active compounds read low",0.999
same,normalized growth,"S. cerevisiae deletion strains, locus YEL037C, strain rad23, active compounds read low",0.999
same,normalized growth,"S. cerevisiae deletion strains, locus YEL061C, strain CIN8 (second series), active compounds read low",0.991
same,normalized growth,"S. cerevisiae deletion strains, locus YER015W, strain faa2, active compounds read low",1.02
same,normalized growth,"S. cerevisiae deletion strains, locus YER016W, strain bim1, active compounds read low",1.01
same,normalized growth,"S. cerevisiae deletion strains, locus YER111C, strain swi4, active compounds read low",1.01
same,normalized growth,"S. cerevisiae deletion strains, locus YER155C, strain BEM2 (second series), active compounds read low",1.04
same,normalized growth,"S. cerevisiae deletion strains, locus YFR010W, strain ubp6, active compounds read low",1
same,normalized growth,"S. cerevisiae deletion strains, locus YGL167C, strain pmr1, active compounds read low",0.997
same,normalized growth,"S. cerevisiae deletion strains, locus YGL173C, strain kem1, active compounds read low",1
same,normalized growth,"S. cerevisiae deletion strains, locus YGL227W, strain vid30, active compounds read low",1
same,normalized growth,"S. cerevisiae deletion strains, locus YGL240W, strain doc1, active compounds read low",1.03
same,normalized growth,"S. cerevisiae deletion strains, locus YGL253W, strain hxk2, active compounds read low",1.01
same,normalized growth,"S. cerevisiae deletion strains, locus YHR013C, strain ard1, active compounds read low",0.977
same,normalized growth,"S. cerevisiae deletion strains, locus YHR027C, strain rpn1, active compounds read low",0.987
same,normalized growth,"S. cerevisiae deletion strains, locus YHR142W, strain chs7, active compounds read low",0.936
same,normalized growth,"S. cerevisiae deletion strains, locus YJL092W, strain hpr5, active compounds read low",0.983
same,normalized growth,"S. cerevisiae deletion strains, locus YJL095W, strain BCK1 (second series), active compounds read low",0.987
same,normalized growth,"S. cerevisiae deletion strains, locus YJL115W, strain asf1, active compounds read low",0.98
same,normalized growth,"S. cerevisiae deletion strains, locus YJL129C, strain trk1, active compounds read low",0.986
same,normalized growth,"S. cerevisiae deletion strains, locus YJL154C, strain vps35, active compounds read low",0.992
same,normalized growth,"S. cerevisiae deletion strains, locus YJL164C, strain tpk1, active compounds read low",0.978
same,normalized growth,"S. cerevisiae deletion strains, locus YJL166W, strain qcr8, active compounds read low",1.01
same,normalized growth,"S. cerevisiae deletion strains, locus YJL187C, strain SWE1, active compounds read low",0.996
same,normalized growth,"S. cerevisiae deletion strains, locus YKL160W, strain elf1, active compounds read low",0.955
same,normalized growth,"S. cerevisiae deletion strains, locus YKR026C, strain gcn3, active compounds read low",0.988
same,normalized growth,"S. cerevisiae deletion strains, locus YKR091W, strain srl3, active compounds read low",0.989
same,normalized growth,"S. cerevisiae deletion strains, locus YLL001W, strain dnm1, active compounds read low",1
same,normalized growth,"S. cerevisiae deletion strains, locus YLL026W, active compounds read low",0.992
same,normalized growth,"S. cerevisiae deletion strains, locus YLL041C, strain sdh2, active compounds read low",0.99
same,normalized growth,"S. cerevisiae deletion strains, locus YLR027C, strain aat2, active compounds read low",0.993
same,normalized growth,"S. cerevisiae deletion strains, locus YLR221C, strain rsa3, active compounds read low",0.997
same,normalized growth,"S. cerevisiae deletion strains, locus YLR258W, strain gsy2, active compounds read low",1.01
same,normalized growth,"S. cerevisiae deletion strains, locus YLR262C, strain YPT6 (second series), active compounds read low",0.962
same,normalized growth,"S. cerevisiae deletion strains, locus YLR320W, strain mms22, active compounds read low",0.989
same,normalized growth,"S. cerevisiae deletion strains, locus YLR342W, strain FKS1, active compounds read low",1
same,normalized growth,"S. cerevisiae deletion strains, locus YLR357W, strain rsc2, active compounds read low",1.02
same,normalized growth,"S. cerevisiae deletion strains, locus YLR370C, strain arc18, active compounds read low",0.992
same,normalized growth,"S. cerevisiae deletion strains, locus YLR384C, strain iki3, active compounds read low",0.998
same,normalized growth,"S. cerevisiae deletion strains, locus YML120C, strain ndi1, active compounds read low",0.986
same,normalized growth,"S. cerevisiae deletion strains, locus YMR058W, strain fet3, active compounds read low",0.983
same,normalized growth,"S. cerevisiae deletion strains, locus YMR125W, strain sto1, active compounds read low",0.988
same,normalized growth,"S. cerevisiae deletion strains, locus YMR129W, active compounds read low",0.973
same,normalized growth,"S. cerevisiae deletion strains, locus YMR205C, strain PFK2, active compounds read low",1.05
same,normalized growth,"S. cerevisiae deletion strains, locus YMR231W, strain pep5, active compounds read low",0.992
same,normalized growth,"S. cerevisiae deletion strains, locus YNL071W, strain lat1, active compounds read low",0.985
same,normalized growth,"S. cerevisiae deletion strains, locus YNL209W, strain ssb2, active compounds read low",0.993
same,normalized growth,"S. cerevisiae deletion strains, locus YNL248C, strain rpa49, active compounds read low",0.933
same,normalized growth,"S. cerevisiae deletion strains, locus YNL322C, strain KRE1 (second series), active compounds read low",0.996
same,normalized growth,"S. cerevisiae deletion strains, locus YNR049C, strain mso1, active compounds read low",0.988
same,normalized growth,"S. cerevisiae deletion strains, locus YOR001W, strain rrp6, active compounds read low",0.974
same,normalized growth,"S. cerevisiae deletion strains, locus YOR070C, strain gyp1, active compounds read low",1
same,normalized growth,"S. cerevisiae deletion strains, locus YOR080W, strain dia2, active compounds read low",1.02
same,normalized growth,"S. cerevisiae deletion strains, locus YOR083W, strain WHI5, active compounds read low",0.942
same,normalized growth,"S. cerevisiae deletion strains, locus YOR106W, strain vam3, active compounds read low",0.946
same,normalized growth,"S. cerevisiae deletion strains, locus YOR265W, strain rbl2, active compounds read low",0.992
same,normalized growth,"S. cerevisiae deletion strains, locus YOR270C, strain vph1, active compounds read low",0.972
same,normalized growth,"S. cerevisiae deletion strains, locus YOR290C, strain snf2, active compounds read low",0.976
same,normalized growth,"S. cerevisiae deletion strains, locus YPL051W, strain arl3, active compounds read low",0.974
same,normalized growth,"S. cerevisiae deletion strains, locus YPL078C, strain atp4, active compounds read low",0.925
same,normalized growth,"S. cerevisiae deletion strains, locus YPL106C, strain sse1, active compounds read low",1.01
same,normalized growth,"S. cerevisiae deletion strains, locus YPL240C, strain hsp82, active compounds read low",0.978
